# Shown are actives, neighbours in structure and some others; about 3.3% of the full set was active somewhere.
# 697 NFkB inh: inhibitors of the PMA/ionomycin-induced NF-kB reporter in 697 B cells | 697 B-cell NF-kB luciferase reporter, 16 h | inhibition, % at 4 µM | 330,000 tested, 0.33% active; in the data active = inhibition above about 35%
# Jurkat NFkB inh: inhibitors of the PMA/ionomycin-induced NF-kB reporter in Jurkat cells | PMA/ionomycin-induced NF-kB luciferase reporter, luminescence | inhibition, % at 4 µM | 330,000 tested, 0.53% active | AID 435003; in the data active = inhibition above about 50%
# Gli-Sufu block: Gli-Sufu pathway antagonism; 340,000 tested, 0.74% active; inhibition, % at 5 µM; Sufu-KO-LIGHT fibroblasts, Gli luciferase reporter luminescence;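 active = inhibition above about 55%, limit read from the data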
# SMARCA2 activ: SMARCA2 function activation, primary screen. MG213 cells, MMTV-luciferase reporter, dexamethasone, overnight. activation, % at 9.1 µM. 370,000 tested, 1% active; in the data active = activation above about 7.8%
# esBAF inh: SWI/SNF esBAF complex inhibition; 350,000 tested, 2% active; AID 602393; mouse ES cells, Bmi1-luciferase knock-in reporter, 24 h; 100% = twice the neutral-well signal; reporter increase, % at 12.5 µM; in the data active = activation above about 40%;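 also: a rise in the Bmi1 reporter signal indicates esBAF inhibition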
# Hits are given with their value; – = inactive; ? = inconclusive; · = no result shown.
SMILES,697 NFkB inh,Jurkat NFkB inh,Gli-Sufu block,SMARCA2 activ,esBAF inh
O=C1OC(c2ccccc2)=C/C1=C/c1cccs1,–,–,·,–,25.8
Cc1c(C(=O)NNC(=O)c2ccccc2O)oc2ccccc12,·,·,·,–,59.0
Cc1ccc2occ(/C=C/C(=O)c3ccccc3O)c(=O)c2c1,–,–,–,–,51.2
O=C(NC(=S)N1CCN(c2nc(-c3ccccc3)cs2)CC1)c1cncc(Br)c1,–,–,–,9.8,–
O=C(N/N=C/c1ccccc1F)c1cccc2ccccc12,–,–,–,–,?
Cc1ccc(Cn2ccc(NC(=O)c3noc4c3CCCCC4)n2)cc1,–,–,–,–,–
CN1C(=O)C2(N=c3ccccc3=N2)c2ccccc21,–,–,–,·,41
CCCNC(=O)N1[C@H](CO)[C@@H](c2ccc(C3=CCCC3)cc2)[C@@H]1CNC(=O)CC,·,·,·,·,–
CCc1c(C)nc2cc(-c3ccc(Cl)cc3)[nH]n2c1=O,–,–,–,–,56
Cc1ccc(C(=O)CSc2nnc(N)s2)c(C)c1,–,–,–,–,61
COc1ccc(N/N=C(\C#N)C(=N)N2CCCCC2)cc1,–,–,–,–,65
CC(=Nc1ccc(C)c(C)c1)C1=C(O)CSC1=O,–,–,–,–,51.3
CN(C)C(=O)[C@H]1[C@H](CO)[C@H]2Cn3c(ccc(C4=CCCCC4)c3=O)[C@@H]1N2Cc1ccccc1,·,·,·,·,–
Cc1ccsc1C(=O)NNC(=O)C1C2C=CC(C2)C1C(=O)O (stereo not given),·,·,–,9.0,·
CCC/C(=C1/c2ccccc2C(=O)N1c1ccccc1)c1ccc2[nH]ccc2c1,–,–,–,–,–
Cc1c(/C=C/C(=O)c2ccccc2O)cnn1C,–,–,–,–,51.5
COc1ccc(C(=O)CNc2cccc(F)c2)cc1,–,–,–,–,63
O=C(N/N=C/c1ccc(Cl)cc1Cl)Nc1ccccc1,–,–,–,–,–
C/C=C/c1ccc2c(c1)O[C@H](CN(C)C(=O)C1CC1)[C@@H](C)CN([C@@H](C)CO)S2(=O)=O,·,·,·,·,–
CCCCNC(=O)CSc1nc2ccc(N3CCOCC3)cc2c(=O)n1Cc1ccc(OC)cc1,·,·,–,–,64
CC(C)C(OC(=O)c1ccccc1)c1nccc2ccccc12 (stereo not given),–,–,–,–,72
Cc1ccc(CNC(=O)C2CC(c3cccc([N+](=O)[O-])c3)=NO2)o1 (stereo not given),–,–,–,–,45.3
COCCCNC(=O)c1c(N)n(/N=C/c2cccnc2)c2nc3ccccc3nc12,–,–,–,–,·
CNc1cc(-c2ccc(CC#N)cc2)ncn1,·,·,·,–,50.4
c1coc(CN2CN=C(Nc3nc4ccccc4s3)NC2)c1,–,–,–,–,50.6
SMILES,697 NFkB inh,Jurkat NFkB inh,Gli-Sufu block,SMARCA2 activ,esBAF inh
O=C(O)/C=C/c1cn(-c2ccccc2)nc1-c1ccccc1,–,–,–,–,–
C=CCNC(=O)c1cnc2n(c1=O)CCS2,–,–,–,7.9,–
CC(=O)Nc1ccc(N=Nc2ccccc2)cc1[N+](=O)[O-],·,·,–,–,56.4
OCCC1CN(Cc2nc(-c3ccccc3)cs2)CCN1C1CCCC1 (stereo not given),–,–,–,–,–
O=C(C[C@H]1CC[C@@H]2[C@H](COC[C@@H](O)CN2CCC(F)(F)F)O1)NCc1ccc2c(c1)OCO2,·,·,·,·,–
CCOc1ccc(C2=Nc3ccccc3C(c3ccc(N4CCOCC4)cc3)=NN2)cc1,–,–,–,–,50
CN1C(=O)c2cc(NC(=O)c3cccc(Cl)c3)ccc2OC[C@@H]2O[C@@H](CC(=O)NC3CCCCC3)CC[C@H]21,·,·,·,·,–
c1ccc(Cn2c(-c3cncs3)nc3ccccc32)cc1,–,–,–,–,66
O=C(Nc1cnc2ccccn2c1=O)c1ccc(Cl)cc1,–,–,–,–,43
C(=C\c1ccccc1)/C=N/Nc1nc2ccccc2s1,–,–,–,–,65.8
COC(=O)c1ccc(NC(=O)c2cccc(OC)c2)cc1,–,–,–,–,47
Cc1nnsc1Sc1ccccn1,–,–,–,–,·
O=S(=O)(c1ccc(NC(=S)Nc2ccc3c(c2)OCO3)cc1)N1CCOCC1,–,–,–,–,45
COc1ccccc1-c1ccc2c(c1)O[C@H](CN(C)C)[C@H](C)CN([C@H](C)CO)S2(=O)=O,·,·,·,·,–
CCNC(=O)[C@@H]1[C@@H](CO)[C@@H]2Cn3c(ccc(-c4ccncc4)c3=O)[C@@H]2N1Cc1ccc2c(c1)OCO2,·,·,·,·,–
CCCN(C)C[C@H]1Oc2ncc(C#CC3CC3)cc2C(=O)N([C@H](C)CO)C[C@H]1C,·,·,·,·,–
COc1ccc(NC(=O)C2CCN(c3nc(-c4ccc(OC)cc4)no3)CC2)cc1,–,–,–,–,–
CCCCn1c(SCC(=O)Nc2ccc(OC)cc2)nc2ccc(N3CCOCC3)cc2c1=O,–,–,–,–,–
CCOC(=O)N/N=C/c1cccc(Cl)c1Cl,–,–,–,–,·
c1ccc2c(CSc3nnc(-c4ccncc4)o3)cccc2c1,–,–,–,–,–
COc1cc(/C=N/Nc2nc3ccccc3[nH]2)ccc1O,–,–,–,–,47.0
CC(=O)N1c2ccc(S(=O)(=O)N3CCC(C(=O)NCc4ccc(Cl)cc4)CC3)cc2CC1C (stereo not given),–,–,–,–,–
COc1ccc(/C=N/Nc2nccnc2Cl)c(OC)c1,–,–,–,–,·
O=c1[nH]c2c(s1)C=Nc1ccccc1N2,–,–,–,–,54
CCCN=C(C)c1c(-c2ccccc2)[nH]n(-c2nc3ccccc3s2)c1=O,–,–,–,–,–
SMILES,697 NFkB inh,Jurkat NFkB inh,Gli-Sufu block,SMARCA2 activ,esBAF inh
C[C@@H]1CN([C@H](C)CO)S(=O)(=O)c2ccc(-c3ccccc3)cc2O[C@@H]1CN(C)Cc1ccncc1,·,·,·,·,–
C[C@@H]1CN([C@H](C)CO)S(=O)(=O)c2ccc(C#CC3(O)CCCC3)cc2O[C@H]1CN(C)C(=O)Nc1ccccc1,·,·,·,·,–
O=C(Nc1ccc(NC(=O)c2ccco2)nc1)c1ccccn1,–,–,–,–,–
N#C/C(=N\Nc1ccccc1)C(=N)N1CCOCC1,–,–,–,–,·
Cn1cc(Cl)c(C(=O)Nc2cccc(Cl)c2Cl)n1,–,–,–,–,71
C[C@@H]1CN([C@H](C)CO)C(=O)c2cc(NC(=O)Nc3ccc(F)cc3)ccc2O[C@@H](C)CCCCO[C@H]1CN(C)S(C)(=O)=O,·,·,·,·,–
COC(=O)C[C@@H]1CC[C@@H]2[C@@H](COc3ccc(NS(=O)(=O)c4ccccc4Cl)cc3C(=O)N2C)O1,·,·,·,·,–
CCCn1cnc2c(SCc3ccccc3Cl)nc(N)nc21,·,·,–,–,48
S=C(Nc1nc2c(s1)CCCC2)NC1CC1,–,–,–,–,51

# Screens from PubChem BioAssay.
